Results reported in PubChem BioAssay AID652154 (Broad Institute, 2013).
About 4,200 (1.2%) of roughly 360,000 compounds were called active. The sample holds actives, similar compounds and a random draw of the others, so the mix is not that of the screen. A number with no mark means an inactive call.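 How the source made its calls: active means mean replicate inhibition at least 60% with every replicate also reaching 60%; inconclusive means only one of the two criteria is met; inactive means mean below 60% and not all replicates reaching 60%.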

Experiment: PAX8 transcriptional activity inhibition in RMG-I – RMG-I cells, luciferase, single concentration, primary screen (AID 652154);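 further: luciferase light reporting Pax8 driven TPO promoter activity; plate controls were median of neutral control wells for no effect and mitoxantrone controls for full effect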
Conditions: RMG-I TPO-luciferase reporter, SteadyGlo, 24 h; at 12.6 µM; hits give high values
Work on `COc1cc(C(=O)CCc2ccc3c(c2)OCO3)cc(OC)c1OC` yielded an inhibition of -6.52%.
With `COc1cc(C2c3cc4c(cc3C(O)C3COC(=O)C23)OCO4)cc(OC)c1OC` (centres undefined) the inhibition was 77.3% (active).
Compound `COc1cc(C2CC(=O)Oc3cc(OC)c(OC)c(OC)c32)cc(OC)c1OC` (centres undefined) has an inhibition of -2.9%.
In the case of `Cc1ccccc1S(=O)(=O)N1[C@@H]2CNC[C@H]1C2c1ccc(-c2cccnc2)cc1` (some centres undefined), the inhibition is reported as 19.3%.
With `CN(c1ccc2nc3ccccc3c(=O)n2n1)C1CCCCC1` the inhibition was 86% (active).
Compound `CC(C)C(C)NC(=O)COc1nc2ccccc2nc1N(C)C1CCCCC1` (centres undefined) has an inhibition of 0.996%.
Work on `CC(C)c1cc(C(=O)NC2CCCCCC2)c2ccccc2n1` yielded an inhibition of -9.13%.
In the case of `Cc1ccc(C)c(N2CCN(C(=O)CCCn3c(=O)c4cccn4c4cccnc43)CC2)c1`, the inhibition is reported as 13.6%.
For `C[C@@H]1CN([C@@H](C)CO)S(=O)(=O)c2ccc(C#Cc3ccccc3)cc2O[C@@H]1CN(C)C(=O)Nc1ccccc1`, the inhibition was 3.61%.
`CCCC#Cc1ccc2c(c1)O[C@H](CN(C)C(=O)CC)[C@@H](C)CN([C@H](C)CO)S2(=O)=O` gave an inhibition of -14.1%.
In the case of `CC[C@]1(O)C[C@@H]2CN(CCc3c([nH]c4ccccc34)[C@@](C(=O)OC)(c3cc4c(cc3OC)N(C)[C@H]3[C@@](O)(C(=O)OC)[C@H](OC(C)=O)[C@]5(CC)C=CCN6CC[C@]43[C@@H]65)C2)C1`, the inhibition is reported as 94.6% (active).
For `CN(c1ccccc1)S(=O)(=O)c1cc(C(=O)OCC(=O)N2CCN(C(=O)c3ccco3)CC2)ccc1Cl`, the inhibition was 80.9% (active).
`C[C@@H]1CN([C@@H](C)CO)C(=O)Cc2cc(NC(=O)Cc3ccccc3)ccc2O[C@@H]1CN(C)Cc1ccc2c(c1)OCO2` gave an inhibition of 13.6%.
`O=C(CN1CCOCC1)NCC[C@@H]1CC[C@@H](NC(=O)Nc2ccccc2)[C@H](CO)O1` showed an inhibition of -2.03%.
In the case of `C[C@@H]1CCCCO[C@H](CN(C)CC2CC2)[C@@H](C)CN([C@H](C)CO)C(=O)c2cc(NC(=O)Nc3ccc(F)cc3)ccc2O1`, the inhibition is reported as 2.41%.
`O=C(CCc1c[nH]c2ccccc12)NCCOc1ccccc1` gave an inhibition of -5.95%.
With `CC(C)NC(=O)N1C[C@H]2[C@@H](c3ccccc31)[C@H](CO)N2C(=O)c1ccccc1F` the inhibition was -9.19%.
In the case of `C[C@@H]1CCCCO[C@@H](CN(C)Cc2ccncc2)[C@H](C)CN([C@H](C)CO)C(=O)c2cc(NC(=O)NC3CCCCC3)ccc2O1`, the inhibition is reported as 8.64%.
With `C[C@H]1CN([C@@H](C)CO)C(=O)c2ccccc2-c2ccccc2CO[C@H]1CN(C)S(=O)(=O)c1ccccc1C#N` the inhibition was -18.2%.
For `C[C@H](CO)N1C[C@H](C)[C@@H](CN(C)CC2CCCCC2)Oc2ccc(NC(=O)Cn3cnnn3)cc2CC1=O`, the inhibition was -19.1%.
For `COc1ccc(S(=O)(=O)Nc2ccc3c(c2)C(=O)N([C@H](C)CO)C[C@@H](C)[C@H](CN(C)S(=O)(=O)c2ccc(Cl)cc2)OCCCC[C@@H](C)O3)cc1`, the inhibition was 55.8%.
`CNC(=O)C1CCN(S(=O)(=O)c2c(C)noc2/C=C/c2cccc(C)c2)CC1` showed an inhibition of -0.657%.
Work on `CCCNC(=O)N[C@@H]1CC[C@@H](CCn2cc(C3CC3)nn2)O[C@@H]1CO` yielded an inhibition of 3.4%.
`CCS(=O)(=O)Nc1ccc2c(c1)C(=O)N(C)[C@H]1CC[C@H](CC(=O)N[C@@H]3CCN(Cc4ccccc4)C3)O[C@H]1CO2` gave an inhibition of -7.99%.
For `C[C@@H]1CCCCO[C@H](CN(C)C(=O)C2CCCCC2)[C@@H](C)CN([C@@H](C)CO)C(=O)c2cc(NC(=O)Nc3ccccc3)ccc2O1`, the inhibition was 80.3% (active).
`Clc1ccc2nc(-c3ccccc3)nc(C(Cl)Cl)c2c1` gave an inhibition of 32.4%.
In the case of `Cc1cccc(-c2nc3ccc(C(=O)NCCN4CCN(C)CC4)cc3nc2-c2cccc(C)c2)c1`, the inhibition is reported as 50.9%.
With `COc1cc(OC)cc(C(=O)N[C@H](C(=O)Nc2nc3ccccc3[nH]2)C(C)C)c1` the inhibition was 81.6% (active).
In the case of `COc1ccc(C(=O)NC(=S)NNC(=O)c2c(-c3ccccc3)noc2C)cc1`, the inhibition is reported as 103% (active).
Compound `Cc1onc(C(=O)NN)c1C(=O)N1CCN(C(c2ccccc2)c2ccccc2)CC1` has an inhibition of 17.8%.
`CC=Cc1ccc2n(c1=O)C[C@@H]1[C@@H](CO)[C@H](C(=O)N[C@@H](C)c3ccccc3)[C@H]2N1Cc1ccncc1` (mixture of isomers) gave an inhibition of -0.758%.
Compound `COc1ccc(NC(=O)Nc2ccc3c(c2)C(=O)N([C@@H](C)CO)C[C@H](C)[C@H](CN(C)CC2CCCCC2)O3)cc1` has an inhibition of -0.963%.
In the case of `COc1ccc(NC(=O)N(C)C[C@H]2Oc3ccc(N(C)C)cc3C(=O)N([C@@H](C)CO)C[C@H]2C)cc1`, the inhibition is reported as -20.3%.
`COc1ccc2c3c([nH]c2c1)[C@H](CO)N(C(=O)Nc1ccc(F)cc1)CC31CCN(CC2CCOCC2)CC1` gave an inhibition of 27.1%.
With `Cc1csc(NC(=O)CSc2nc(=O)cc(N)n2-c2ccc(F)cc2)n1` the inhibition was -0.606%.
Compound `O=C(NCc1nnnn1-c1ccc(Cl)cc1)c1ccc2c(c1)OCO2` has an inhibition of 2.39%.
Compound `C[C@H](CO)N1C[C@H](C)[C@H](CN(C)C(=O)CCC(F)(F)F)OCCCC[C@H](C)Oc2ccc(NS(C)(=O)=O)cc2C1=O` has an inhibition of -0.897%.
`C[C@H](CO)N1C[C@H](C)[C@H](CN(C)C(=O)NC2CCCCC2)OCCCC[C@H](C)Oc2ccc(NC(=O)Nc3ccc4c(c3)OCO4)cc2C1=O` showed an inhibition of 29.3%.
With `CCCCC(=O)NC(c1ccc(OC)c(OC)c1)c1ccc2cccnc2c1O` (centres undefined) the inhibition was 78.7% (active).
With `CC(C)NC(=O)N1CCCCN2[C@@H](CO)[C@@H](c3ccc(C#Cc4ccccc4)cc3)[C@@H]2C1` the inhibition was 1.5%.
In the case of `COC(=O)C(CC#Cc1ccc2c(c1)[C@]1(C(=O)N2)[C@H](c2ccccc2OCCO)N2[C@H](c3ccccc3)[C@H](c3ccccc3)OC(=O)[C@H]2[C@@H]1C(N)=O)C(=O)OC`, the inhibition is reported as 92.9% (active).
For `O=C(C[C@H]1CC[C@@H]2[C@H](COC[C@@H](O)CN2C(=O)Nc2ccc(C(F)(F)F)cc2)O1)NCCc1ccncc1`, the inhibition was -6.11%.
In the case of `O=C(NNc1ccccc1Cl)C(O)(c1cccc(C(F)(F)F)c1)c1cccc(C(F)(F)F)c1`, the inhibition is reported as 66.8% (active).
`COCC(=O)N(C)C[C@@H]1Oc2cc(C3=CCCC3)ccc2S(=O)(=O)N([C@@H](C)CO)C[C@H]1C` gave an inhibition of -21%.
Work on `C[C@@H]1CCCCO[C@@H](CN(C)Cc2ccncc2)[C@@H](C)CN([C@@H](C)CO)C(=O)c2cc(NC(=O)Nc3ccc(F)cc3)ccc2O1` yielded an inhibition of -6.16%.
Compound `C=C(C)Cn1c(N2CCCC2)nc2c1c(=O)[nH]c(=O)n2C` has an inhibition of -3.4%.
For `COc1cc(OC)cc(C(=O)NCCSCc2ccco2)c1`, the inhibition was 3.2%.
In the case of `Cc1cccc(-n2ncc(Cl)c(Cl)c2=O)c1`, the inhibition is reported as 99.9% (active).
With `CCCNC(=O)N1C[C@@H](C)[C@@H](OC)CN(C)C(=O)c2ccc(NC(=O)CCC)cc2OC[C@H]1C` the inhibition was 1.97%.
